Measurements: the supplement of paper PMC6555819

Tested on: VDR:RXRa (NR concentration 270 nM, RXRa partner concentration 90 nM)
Assay: PBM binding z-score (relative to random genomic background probes); higher = stronger binding; sequences stand for … in GC…GCGATTGACAGCGTAGAATGAAGG
Method: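 Protein-binding microarray (Agilent 4x180K custom design, double-stranded 60-nt probes: 5' GC cap, 34-nt variable region, 24-nt constant primer region; full probe sequence given). Purified or IVT nuclear receptor:RXRα heterodimers (3:1 NR:RXRα, mostly 270:90 nM) or homodimers were incubated for 1 h in PBS with 2% milk and no ligand, then detected with Alexa488 antibodies. Fluorescence from o1-orientation probes (~5 replicates averaged) was converted to z-scores against 500 random hg19 background probes. Variable regions are seed direct-repeat (DR0–DR5) sites, all their single-nucleotide variants and half-site ablations.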

| Sequence | PBM binding z-score |
| --- | --- |
| ACGATTAGTTGACTTAGGGCAACCGATACGACGC | 0.161 |
| GGAAAGAGGGCAAGTTGATAGCAGAGTTTGATGG | 1.24 |
| ATCTCTAGGTAAAAGTACAGTGAATCCCGAGGAT | -0.148 |
| GCGACTGGGGCAAAGCAGGTTACCATAAGGTTGG | 0.149 |
| AACTCTAGGTAAAAGTTCAGTGAATCCCGAGGAT | 1.11 |
| GCTATTAGTAGAAAGGGCAACCGAATGATTCTCG | 0.11 |
| CCTAGTTGGTCACGAGGTCACACACCGGATATGA | 4.77 |
| AGTCAAAGTTCATCTAGGTAACGTATGATATGCT | 4.91 |
| CGAACGAGGCCATGAGTTGATAGCAAATGCCGAT | 0.155 |
| TCTTGTAGATCAATAGAGGTTAAGAAGGTGCGCT | 1.91 |
| CCTTACGGGTCACTCCAGTTTATAGCATCGGAGT | 5.1 |
| AGAAAGAGGGCAATGAGTTGATAGCACGGGTGGC | 5.59 |
| TCATATAGGTAAAGGTGAAAGCCGAACGATATGA | 0.743 |
| AGAACGTGGGCAATGAGTTGATAGCACGGGTGGC | 0.69 |
| TCGAGTAGGTTACCAATGGGGTATTCAGCTTTCT | 0.0284 |
| TCTAGCAGGCCAGAGGGTAACTCAAGAGGTACGG | -0.204 |
| TCTCGGAGGACACGAAAGGTCAGAGCTCGACATC | 3.28 |
| TTGCCTAGGTCAGATCGGGCCAGTATACGCTATA | 0.82 |
| TCGAGTAGGTTACCAATGGTGCATTCAGCTTTCT | 0.228 |
| ATCTCTAGGTCACAAGTTCAGTGAAAGAGAGGAC | 4.26 |

| Sequence | PBM binding z-score |
| --- | --- |
| TCTATTAGTTGATGGGCAACCGACGAGTCCGTTT | 0.542 |
| TCTAGTTGGTCAAAGGTCACACGCTCGAAATGCG | 5.38 |
| AATACAGGGTCATCGTAGGCCGGAGTACGCACAG | 4.89 |
| ATCCCAAGGTGATCGTGAGGTCGTTGATACTAAC | 2.87 |
| CGAACTAGGTCATTGACGGGACAGTGAATAGTAA | 1.86 |
| ACTACTTGGTCAGCTGAGGTCACACACAATTCGG | 4.74 |
| GCTATTAGTTGAAAGGGCAAGCGAATGATTCTCG | 0.461 |
| TCTTGTAGATCAGCACGTTAAGAAAGCTGGCCAA | 0.0103 |
| AGCCAAAGTTCAGGACGAGGTAACGTAAAGCACG | 2.71 |
| CAAACTAGGTGACCGGAAGGTCAAAGTCCGCATG | 4 |
| AGAGCGAGGGCACGCTGAGTTGATAGCAGAGTAG | 1.86 |
| AGTCAAAGTTCATCTAGGTAATGTAAGATATGCT | 5.13 |
| ATCGAAAGGTCGAGGGTGAGTATACCCACCCGAA | 2.68 |
| CCTGGCAGGCCAATCTGGGTCACTCAAGGCTTGA | 0.406 |
| AAAACGAGGGCACGCTGAGTTGATAGCAGAGTAG | 2.53 |
| ATCTCTAGGTAACCAAGTTCAGGGAATGCCGAAC | 3.85 |
| CTTAGCAGGCCAGGGTCACTCAAGCATTTCGCTT | 2.67 |
| CGTCCAAGGTCAATGCTAGGTCAGTGAAAGCATT | 4.81 |
| ACTAGGAGGCCAAGTTTGGGTCACTCAAACAAAG | 1.08 |
| CAAACTAGGTCACGGAAGGTCAAAGTCGAATGAC | 6.69 |
